Assay outcomes as filed in PubChem.
SMARCA2 act: activators of SMARCA2 function | activation, % at 9.1 µM | 370,000 tested, 1% active | MG213 cells, MMTV-luciferase reporter, dexamethasone, overnight | AID 652017; in the data active = activation above about 7.8%;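 also: 0% = vehicle wells and 100% = reference activator wells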
ssDAF12 agonist: activates DAF-12 receptor from parasite S. stercoralis; HEK293 ssDAF-12/GRIP1 lit1-tk-luc reporter, luminescence; % of 3 µM dafachronic acid response; activation, % at 6.8 µM; 370,000 tested, 1% active;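 active = activation above the mean over all tested compounds plus 3 SD, cut at about 0.9% in these data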;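 also: 0% = DMSO-only wells and 100% = 3 µM delta7-dafachronic acid wells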
hgDAF12 agonist: activates the H. glycines DAF-12 receptor ligand-binding domain; AID 687014; 370,000 tested, 1.8% active; activation, % at 6.8 µM; HEK293 GAL4-hgDAF12 UAS-luciferase reporter, agonist luminescence; normalized to butyrate control;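 active = activation above a cutoff set at the mean of all screened compounds plus 3 SD, cut at about 10% in these data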;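 also: 0% = DMSO wells and 100% = sodium butyrate wells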
DAX1 inh-1: NR0B1 (DAX1) inhibition. HEK293 Gal4-DAX1 luciferase reporter, luminescence. inhibition, % at 6.75 µM. 340,000 tested, 0.99% active. AID 504766;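 active = inhibition above the mean over all tested compounds plus 3 SD, cut at about 4.2% in these data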;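 also: 0% = DAX1-transfected cells with DMSO and 100% = empty-vector control cells with DMSO; inhibition shows as a rise in luminescence from relieved DAX1 repression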
Target sequence (P51843 207-470 limits assumed): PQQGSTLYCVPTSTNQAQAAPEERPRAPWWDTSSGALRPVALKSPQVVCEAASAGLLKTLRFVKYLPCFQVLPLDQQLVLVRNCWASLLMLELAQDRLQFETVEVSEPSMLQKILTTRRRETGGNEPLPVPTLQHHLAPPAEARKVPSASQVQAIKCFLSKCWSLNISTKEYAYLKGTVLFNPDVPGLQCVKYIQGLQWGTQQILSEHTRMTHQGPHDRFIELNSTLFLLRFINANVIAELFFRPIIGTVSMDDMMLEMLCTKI
hcDAF-12 act: activates DAF-12 receptor from parasite H. contortus; HEK293 hcDAF-12 lit1-tk-luc reporter, luminescence; 0% DMSO, 100% Δ7-dafachronic acid; activation, % at 6.8 µM; 370,000 tested, 1.4% active; AID 652067;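 active = activation above the mean of all tested compounds plus 3 SD, cut at about 5.5% in these data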;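 also: 100% = response to 3 µM Δ7-dafachronic acid high control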
DAX1 inh-2: inhibitors of DAX1 repression of SF-1 activated StAR promoter; HEK293T StAR-luciferase reporter, SF-1/DAX-1 repression relief; inhibition, % at 6.8 µM; 370,000 tested, 1.1% active;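 active = inhibition above the mean over all tested compounds plus 3 SD, cut at about 3.6% in these data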;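 also: 0% = DAX-1 cells with DMSO and 100% = cells lacking DAX-1 with DMSO; higher inhibition means more luminescence from relief of DAX-1 repression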
The depositor's hits bear a star; . = no result shown. Rows were chosen to be rich in hits. Some 4.8% of all compounds tested hit in one or more screens of this group.

SMILES	SMARCA2 act	ssDAF12 agonist	hgDAF12 agonist	DAX1 inh-1	hcDAF-12 act	DAX1 inh-2
O=C(N/N=C/c1ccc(OC(=O)c2ccccc2Br)cc1)c1ccccn1	3	0	10	1	5	5.8*
Cn1c(=O)c2c(nc(SCc3nn[nH]n3)n2Cc2ccccc2F)n(C)c1=O	0	-1	0	0	1	0
O=C(NNC(=O)C1COc2ccccc2O1)c1ccccc1 (configuration not stated)	0	-1	-1	1	-1	1
C/C(=N\Nc1ccc(C(=O)O)cc1)c1ccc2c(c1)Nc1ccccc1S2	1	-2	0	6.1*	0	0
COc1cnn(-c2ccc(C)cc2)c(=O)c1Cl	3	-1	12*	0	3	1
CC1CC1C(=O)OCC(=O)Nc1ccc(N=Nc2ccccc2)cc1 (configuration not stated)	1	1	10	1	1	3
O=C(CCCC(=O)N1CCN(c2ccccc2F)CC1)c1ccccc1	4	0	8	17*	0	2
COc1ccc(C)c2sc(=NC(=O)C(C)C)n(C)c12	1	-1	-1	0	2	-1
O=C1CN(c2ccccc2)C(=S)N1c1ccccc1	1	-1	3	4.4*	1	1
COc1cccc(/C=C/C(=O)Oc2ccc(C(=O)c3ccc(F)cc3)cc2)c1	-1	-2	-2	2	0	0
CSCCC(NC(=O)c1cccc(C)c1)C(=O)NCc1cccs1 (configuration not stated)	5	-1	1	1	-1	-1
O=C(CNC(=O)Cc1ccc(Cl)cc1)NCC(=O)N1CCCCC1	-1	-1	2	1	-2	-1
COc1ccc(OC)c2sc(N3CCCCC3)nc12	3	-1	11*	1	0	-1
COc1ccccc1N=Cc1nc(-c2ccccc2)oc1OC(C)=O	-9	0	1	2	3	0
O=C(NCc1ccccn1)c1ccc(OC2CCN(Cc3ccccc3O)CC2)cc1	-2	-1	1	0	0	-1
CNS(=O)(=O)c1ccc(N2CCCC2)c([N+](=O)[O-])c1	-1	-1	1	-1	1	0
Cc1cc(C)n2c(Nc3ccc4c(c3)OCCO4)c(-c3ccc(F)cc3)nc2n1	3	0	6	.	3	4.3*
O=C(O)CNc1nc(-c2ccccc2)nc2c1oc1ccccc12	-3	0	4	2	4	-1
COC(=O)c1cccc2c1NC(=O)C2=O	-3	-1	0	8.0*	1	0
NS(=O)(=O)c1ccc(CCN=C(NS(=O)(=O)c2cccs2)c2ccccc2)cc1	2	-2	2	0	0	-1
CC(C)CNC(=O)CN1C(=O)NC(Cc2c[nH]c3ccccc23)C1=O (configuration not stated)	-1	-1	-1	0	-1	0
CCOc1ccc(CC(=O)C2C(=O)CC(C)(C)CC2=O)cc1OCC	-3	0	-1	4.4*	0	1
Cc1ccc(C(=O)Nc2cnc3ccccn3c2=O)cc1	7	-1	8	1	2	4.0*
CC(=O)c1sc2nsc(SCCN3CCCCC3)c2c1N	-2	-1	-1	.	0	0
COc1ccc(/C=C/C(=O)c2ccccc2)cc1COc1ccccc1F	-1	-2	0	-1	-2	-3
SMILES	SMARCA2 act	ssDAF12 agonist	hgDAF12 agonist	DAX1 inh-1	hcDAF-12 act	DAX1 inh-2
O=C(COC(=O)C1CC1)Nc1cccc(Cl)c1	-1	-2	1	1	0	2
CC(C)=C(C#N)c1nc2ccccc2s1	3	0	3	5.4*	3	1
Cc1nn(-c2ccccc2)c2[nH]c(=O)cc(C(F)F)c12	-1	1	-1	1	1	-1
CCc1nc2ccc(C(=O)N3CCN(C(C)=O)CC3)cn2c1N(CCC(C)C)CCN(C)C	-4	-2	-2	.	0	1
Nc1ccc(CCNc2ncnc3c2ncn3[C@@H]2O[C@H](CO)[C@@H](O)[C@H]2O)cc1	-3	-2	-3	-1	0	1
C/C(=N\NC(=O)c1ccoc1C)c1cccc2ccccc12	4	0	13*	0	3	1
O=C1c2ccccc2-c2cccc(NS(=O)(=O)c3ccc(C(F)(F)F)cc3)c21	-2	-1	1	0	-1	0
CC(C)(C)NC(=O)C(c1cc2ccccc2o1)n1c(=O)c(-c2ccccc2)nc2ccccc21 (configuration not stated)	0	1.1*	3	.	4	1
Cn1c(-c2ccc(F)c(F)c2)cc2onc(-c3ccccc3)c2c1=O	8	0	12*	4	4	2
COc1ccc(C(=O)NC(=S)Nc2ccccc2F)cc1	0	-1	11*	1	2	1
CC1CCCCC1NC(=O)NC(=O)COC(=O)c1ccc(OC(F)F)cc1 (configuration not stated)	-1	-1	1	0	0	1
CC[C@@H](C)[C@@H]1CN([C@@H](C)CN2CCC[C@H]2CN2C(N)=NC[C@@H]2Cc2ccccc2)C(=N)N1CCc1ccc(Cl)c(Cl)c1	.	.	.	5.2*	.	.
O=C(CCn1cccc1)N1CCc2ccccc21	-1	-1	3	0	-1	2
Cc1cc2nc(C3CCCCC3)c(Cc3cccc(F)c3)n2c(C)c1Br	1	1.7*	2	.	2	-1
CCCc1nnn(S(=O)(=O)c2ccc([N+](=O)[O-])cc2)c1CCC	-6	0	-1	5.0*	0	1
CC(S(=O)(=O)c1ccccc1)S(=O)(=O)c1ccccc1	-5	-1	-3	5.0*	-1	0
Cc1cc(C)nc(NS(=O)(=O)c2ccc(NC(=O)c3ccc(O)cc3O)cc2)n1	-2	0	0	1	5.7*	0
CNC(=O)CSc1nc2c([nH]c3ccccc32)c(=O)n1CCOC	0	1	2	-1	5.6*	0
O=C(CN1CCN(S(=O)(=O)c2ccccc2)CC1)Nc1ccc(Cl)c(Cl)c1	-4	-2	-5	-2	-2	-1
